The list is not random: actives were taken first. Their share in the collection is about 4.7%.
TRHR agonist: agonists of human TRH receptor. activation, % at 2 µM. 360,000 tested, 0.18% active. P34981. TRHR cells, calcium flux fluo-8, FDSS agonist mode; also: 0% is about no effect
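TRHR-expressing cells loaded with fluo-8 calcium dye; 23 nL library compound pin-transferred, kinetic FDSS fluorescence (Ex 480/Em 530) recorded about 180 s for agonist-induced calcium release, before a 10 nM TRH EC20 addition for potentiator mode.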
D1 antag: blocks dopamine activation of the human D1 receptor; HEK293 TREx D1 cells, calcium flux, dopamine EC80; active compounds read low; 360,000 tested, 3.2% active; P21728; activity change, negative = inhibition, % at 10 µM; in the data active = activity change below about -30%; also: % is scaled to controls: 0 for no effect and ±100 for the full control effect
Target sequence (P21728 whole entry, looked up): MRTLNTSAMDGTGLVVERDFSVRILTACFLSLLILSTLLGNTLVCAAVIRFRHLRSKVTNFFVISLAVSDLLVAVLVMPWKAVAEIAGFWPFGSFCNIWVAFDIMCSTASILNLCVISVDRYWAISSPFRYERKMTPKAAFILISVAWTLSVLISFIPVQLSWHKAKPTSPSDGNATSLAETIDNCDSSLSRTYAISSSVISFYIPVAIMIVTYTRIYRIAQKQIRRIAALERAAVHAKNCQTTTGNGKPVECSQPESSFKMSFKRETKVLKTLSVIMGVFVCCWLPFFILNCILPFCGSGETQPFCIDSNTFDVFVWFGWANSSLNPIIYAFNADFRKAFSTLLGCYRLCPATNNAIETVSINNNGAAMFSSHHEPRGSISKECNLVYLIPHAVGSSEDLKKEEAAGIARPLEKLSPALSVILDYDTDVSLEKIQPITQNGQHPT
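Allosteric or orthosteric antagonism assessed as attenuation of the calcium response to EC80 dopamine, added 180 s after compound, in induced HEK293 Trex D1 cells loaded with no-wash calcium dye.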
D1 PAM: potentiators of human D1 dopamine receptor | 360,000 tested, 0.036% active | HEK293 TREx D1 cells, calcium flux, dopamine EC20 potentiation | P21728 | AID 504651 | potentiation, % at 10 µM; in the data active = potentiation above about 30%; also: 0% is about no effect
TRHR enhancer: allosteric enhancers of human TRH receptor | P34981 | TRHR cells, fluo-8 calcium fluorescence, EC20 TRH enhancement | enhancement, % at 2 µM | 360,000 tested, 0.66% active | AID 493056; in the data active = enhancement above about 30%; also: 0% is about no effect
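TRHR-expressing cells loaded with fluo-8 calcium dye were read kinetically (ex 480/em 530) during compound addition, then stimulated with an EC20 of TRH (10 nM final). Enhancement of the Gq-mediated intracellular calcium response was scored.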
D1 agonist: agonists of human D1 dopamine receptor | P21728 | HEK293 T-REx D1 cells, calcium flux, agonist mode | activation, % at 2 µM | 360,000 tested, 1% active | AID 504660; also: 0% is about no effect
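Inducible HEK293 T-REx D1 cells, force-coupled to calcium signalling, were plated at 4000 cells/well with tetracycline and held overnight at 30 C. After no-wash calcium dye loading, compound-evoked calcium rise over 180 s flagged agonists.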
Active calls of the source: *; ! = a repeat was not active. Rule as the data show it, unless noted: active = activation above about 30%; inactive = the rest.

SMILES	TRHR agonist	D1 antag	D1 PAM	TRHR enhancer	D1 agonist
CSc1nc2ccc3nc(NC(=O)c4ccccc4)sc3c2s1	0	-3	0	37*	-1
Cc1cc(C(=O)CSc2nnc(-c3cccs3)o2)c(C)n1-c1ccccc1	0	-55*	2	-6	2
COc1ccc(C2CC(c3ccccc3)=NN2c2ccc(N)cc2)cc1 (centres undefined)	1	-30*	-3	-1	8
CC/C(=N\NC(=S)Nc1cccc(C)c1)c1ccccc1	0	1	-5	-4	4
O=C(Nc1ccccc1O)c1ccc(NC(=O)C2CC2)cc1	0	-33*	-5	0	0
COc1ccc(NC(=O)Cn2c(=O)n(Cc3nc(-c4ccccc4)no3)c(=O)c3ccccc32)cc1Cl	1	-1	1	-6	6
COc1cccc(/C(O)=C/c2nc3ccc(C(=O)NCCc4cccc(C)c4)cc3[nH]c2=O)c1	18	-41*	-8	-1	46*
Cn1cc(S(=O)(=O)N2CCCCCC2)cc1C(=O)NCc1ccc(Cl)cc1	0	-6	-4	4	8
C/C(=N\NC(=O)c1ccn(C)n1)c1cccc(NC(=O)c2ccncc2)c1	0	-47*	1	-3	0
Cc1ccc(-n2cc(C(C)(C)C)[nH]c2=S)cc1	0	-46*	-7	-5	3
Cc1nnc(SCC(=O)Nc2ccccc2NC(=O)CSc2nnc(C)s2)s1	0	-33*	-7	3	0
Cc1ccc(OCC(=O)NNC(=S)NC(=O)c2cccs2)c(C)c1	0	7	-1	4	18
CCCN(CCC)C(=O)c1nn(C)c2c1CSc1ccc(C)cc1-2	0	-16	1	-1	3
CCOc1cc(C(=O)Nc2cc(C)ccc2C)ccc1OCC(=O)N1CCCCC1	0	-90*	-11	0	2
Cc1ccc(C(C)C)c(OCC(=O)Nc2ccc3c(c2)nc(CCNC(=O)c2ccco2)n3C)c1	0	-5	1	-6	-1
Cc1ccc(-c2cnc(NCc3ccc(C(F)(F)F)cc3)n2C)cc1	1	18	-4	5	5
CCOc1ccccc1NC1=C(Cl)C(=O)N(c2ccccc2)C1=O	0	4	-2	-2	-1
CSc1ncc(C(=O)Nc2c(C)cccc2C)c(-c2ccccc2)n1	-1	-1	-3	30	5
CN1CCN(c2ccc(NC(=O)CSc3nnnn3-c3ccccc3F)cc2)CC1	0	-46*	-14	-4	4
Cc1onc(-c2ccccc2)c1C(=O)NNC(=S)NC(=O)c1ccc(Br)cc1	27	12	-1	-4	134*
CCOC(=O)c1cc(C(=O)NN)c(C)nc1C	-1	-87*	-5	2	3
Cn1c(=O)n(C)c2cc(NS(=O)(=O)c3ccc(C(C)(C)C)cc3)c(NCc3ccccc3)cc21	-1	10	-2	0	2
CCNc1nc(NCC)n2c(SCC(=O)Nc3ccc(F)cc3)nnc2n1	0	7	2	1	1
COc1cccc(CC(=O)N2CCN(c3ccccc3[N+](=O)[O-])CC2)c1	1	-40*	-8	2	5
CCOc1ccc(C2C(=O)N(C3CCCCCC3)CC(=O)N2CCc2ccc(Cl)cc2)cc1OC (centres undefined)	0	8	-1	1	-2
SMILES	TRHR agonist	D1 antag	D1 PAM	TRHR enhancer	D1 agonist
COCCNC(=O)c1ccc(CSc2nc3ccccc3s2)cc1	-1	-34*	-8	-1	12
COC(=O)N/N=C(\C)c1ccc(-n2ccnc2)cc1	0	2	0	41*	3
Cc1cc(C)c(C)c(S(=O)(=O)N2CCN(S(=O)(=O)c3ccc4c(c3)OCCO4)CC2)c1C	2	-48*	-2	1	5
COc1ccc(CC(CC(=O)O)C(=O)Nc2ccc(Cl)c(Cl)c2)cc1 (centres undefined)	0	-31*	14	0	-1
C=CCN1C(=O)C2(NNc3ccccc3O2)c2ccccc21 (centres undefined)	8	-22	-1	8	45*
COc1ccc(-c2noc(COc3ccc(C)cc3C)n2)cc1OC	1	3	0	-7	14
CCn1c(=O)c2cc(C(=O)Nc3cccc(C(F)(F)F)c3)sc2c2ccccc21	0	6	1	3	3
S=c1[nH]nc(-c2ccccn2)n1/N=C/c1ccc(-c2ccccc2Cl)o1	0	14	1	-8	0
COc1cccc(C(=O)Nc2c(C(=O)c3ccc(F)cc3)oc3ccccc23)c1	1	-5	-6	6	1
O=S(=O)(NCCN1CCCC1)c1cccc2cccnc12	1	-5	-1	-1	1
O=C(COc1cccc(C(F)(F)F)c1)N1CCN(c2ccc(O)cc2)CC1	0	-4	9	-4	6
Cc1cc(OCC(=O)N2CCN(c3ccc(F)cc3)CC2)c2c(C)cc(=O)oc2c1	0	-33*	-3	3	0
CNCc1c(OCc2ccc(F)cc2)ccc2ccccc12	0	-33*	-18	1	23
NS(=O)(=O)c1ccc(NC(=O)COC(=O)C2(c3ccccc3F)CCCC2)cc1	0	-34*	-7	-4	1
CC(C)(C)c1ccc(C(=O)CCC(=O)OCC(=O)NCCc2ccc(S(N)(=O)=O)cc2)cc1	0	-34*	-4	4	5
CCCN1C[C@H](CSC)C[C@@H]2c3cccc4[nH]cc(c34)C[C@H]21	1	-88*	-6	-7	51*
CCC(CC)C(=O)N1CCc2cc(OC)c(OC)cc2C1COc1ccc2c(C)cc(=O)oc2c1 (centres undefined)	0	-2	1	-1	0
Cc1ccc(NS(=O)(=O)c2ccc(C(=O)OCC(=O)Nc3cc(C)on3)cc2)cc1	1	-6	0	0	44*
CCn1c(=N)n(CC(=O)c2ccc(Br)s2)c2ccccc21	0	9	-1	-14	10
Cc1cccc(-c2nnn3c2nc(NCc2ccc4c(c2)OCO4)c2ccccc23)c1	1	6	-3	1	-1
CN1/C(=C\C=O)C(C)(C)c2ccccc21	-1	5	-4	-2	0
COC(=O)c1ccc(Cl)cc1NC(=O)N(C)CCc1c(C)nn(C)c1C	1	1	1	-6	-1
COc1cc(N2N=C(c3ccccc3)CC2c2ccccc2)c(C=O)cc1C=O (centres undefined)	0	12	1	0	-2
CCOc1cc2c(cc1/C=C/c1noc(C)c1[N+](=O)[O-])OC(C)C2 (centres undefined)	97*	-17	6	5	74*
